# Compound activity from PubChem BioAssay.
# Sampled rows, rich in hits. Any-hit rate of the full collection: about 2.4%.
# HUVEC tox IL1B: toxic to HUVEC cells under IL-1B stimulation; HUVEC cell count loss, Hoechst imaging, IL-1B stimulated; cell count reduction, % at 2 µM; 94,000 compounds, 0.41% hits;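 active = cell count reduction more than 3 SD above the screen-wide mean, cut at about 70% in these data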
# Pyk2 oligo antag: blocks oligomerization of human Pyk2 in cells; Q14289; Q293 cells, Pyk2 FERM NanoBiT luminescence; hits give low values; z-score (the deposit names both 25 µM and 10 µM); 99,000 compounds, 0.83% hits; AID 1347419;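 active = Z-score of -3 or lower, scaled per plate to the spread of control and sample wells; inactive = z-score above -3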;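 note: negative z-score means lost luminescence so less FERM oligomerization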
# Target sequence (Q14289 whole entry, looked up): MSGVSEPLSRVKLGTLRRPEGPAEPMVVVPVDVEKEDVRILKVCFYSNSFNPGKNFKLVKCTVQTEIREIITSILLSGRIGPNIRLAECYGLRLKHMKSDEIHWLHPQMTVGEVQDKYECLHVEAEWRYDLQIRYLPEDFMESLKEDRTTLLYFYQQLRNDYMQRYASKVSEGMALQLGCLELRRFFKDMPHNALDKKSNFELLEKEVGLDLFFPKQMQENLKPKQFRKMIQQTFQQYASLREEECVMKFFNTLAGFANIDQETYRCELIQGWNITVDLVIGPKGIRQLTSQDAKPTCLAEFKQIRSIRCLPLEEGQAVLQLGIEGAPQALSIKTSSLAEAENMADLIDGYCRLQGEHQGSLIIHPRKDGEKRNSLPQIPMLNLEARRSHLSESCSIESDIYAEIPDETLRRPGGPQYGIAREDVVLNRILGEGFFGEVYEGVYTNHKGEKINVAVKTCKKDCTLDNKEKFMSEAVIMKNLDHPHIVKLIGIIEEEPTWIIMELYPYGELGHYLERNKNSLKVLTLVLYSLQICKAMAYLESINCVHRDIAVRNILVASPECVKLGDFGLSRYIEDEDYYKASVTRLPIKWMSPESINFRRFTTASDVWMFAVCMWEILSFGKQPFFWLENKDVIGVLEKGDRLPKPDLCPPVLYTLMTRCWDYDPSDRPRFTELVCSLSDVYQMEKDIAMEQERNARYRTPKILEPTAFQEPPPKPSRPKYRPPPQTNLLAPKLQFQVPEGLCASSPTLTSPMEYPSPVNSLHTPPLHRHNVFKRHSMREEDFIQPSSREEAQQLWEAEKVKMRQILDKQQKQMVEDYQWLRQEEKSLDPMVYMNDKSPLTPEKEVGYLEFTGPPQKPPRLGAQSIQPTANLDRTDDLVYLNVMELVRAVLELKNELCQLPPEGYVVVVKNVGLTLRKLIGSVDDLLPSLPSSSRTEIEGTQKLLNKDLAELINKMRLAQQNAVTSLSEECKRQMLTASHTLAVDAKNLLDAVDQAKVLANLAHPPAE
# FAK blocker: inhibitors of human focal adhesion kinase; biochemical FAK kinase activity assay; AID 727; Q05397; 97,000 compounds, 0.84% hits; inhibition, %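 (tested at 7 µM)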; in the data active = inhibition above about 19%
# IL1B NFkB pot: enhances IL-1B driven NFkB nuclear translocation. activation, % at 2 µM. AID 819. 94,000 compounds, 0.3% hits. HUVEC IL-1B NFkB p65 nuclear translocation imaging;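 active = activation above 40%, about the mean plus 3 SD, also judged a hit on visual image review; inconclusive = activation above 40% but not a hit on visual review; inactive = activation not above 40% and no visual hit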;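 note: percent activation is computed from the nuclear over cytoplasmic p65 intensity ratio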
# IL1B NFkB inh: blocks IL-1B driven NFkB nuclear translocation in HUVEC cells | HUVEC IL-1B NFkB p65 nuclear translocation imaging | inhibition, % at 2 µM | 94,000 compounds, 0.43% hits;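 active = inhibition above about 30% together with a positive call from visual inspection of the well image, limit read from the data; inconclusive = inhibition above a set limit but visual check negative; inactive = inhibition not above a set limit, visual check negative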;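 note: nuclear over cytoplasmic p65 intensity ratio measured by imaging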
# JNK3 inh: inhibitors of human JNK3 kinase. P53779. purified JNK3 kinase activity, HTS. inhibition, % at 8 µM. 60,000 compounds, 0.61% hits. AID 746; in the data active = inhibition above about 17%
# Numbers stand for hits; i = inactive; ? = inconclusive; nt = not tested or not shown.
SMILES,HUVEC tox IL1B,Pyk2 oligo antag,FAK blocker,IL1B NFkB pot,IL1B NFkB inh,JNK3 inh
CCOC(=O)Cc1csc(NC(=O)CSc2nncn2C)n1,i,i,i,i,i,nt
CC1=C(C#N)C(c2ccc3ncccc3c2)C(C#N)=C(C)N1,i,i,i,i,50,nt
CCCCNC(=O)CCn1nc(-c2ccccc2)ccc1=O,i,nt,i,53,i,i
O=C(Cc1cccs1)N(Cc1ccco1)C1(C(=O)NC2CCCCC2)CCCCC1,i,-4.2,i,i,i,nt
CCCCS(=O)(=O)Nc1ccc2ncn(C)c(=O)c2c1,72,i,i,i,i,i
Cc1ccccc1-c1n[nH]c(=S)o1,i,i,i,i,i,27
COc1cc(Nc2cc(C)nc3nc(C)nn23)cc(OC)c1OC,nt,nt,nt,nt,nt,i
Cc1ccc(Nc2nnns2)cc1,i,i,i,i,38,nt
COc1ccccc1NC=C1C(=O)OC(C)(C)OC1=O,i,i,i,i,91,i
Cc1cc(NC(=O)CCC(=O)N(Cc2ccco2)C2(C(=O)NC3CCCCC3)CCN(C)CC2)no1,87,i,i,i,99,i
CCn1c(SCC(=O)Nc2nc3ccc(C)cc3s2)nc2c(c1=O)SC(C)C2 (centres undefined),i,-3.6,i,i,i,i
Cn1cnc2cc(NS(=O)(=O)c3ccc(Br)cc3)ccc21,i,i,i,i,i,i
Cc1csc(Sc2nc3c(c(=O)[nH]c(=O)n3C)n2Cc2ccccc2Cl)n1,i,i,i,i,31,i
CC(=O)Oc1ccc2ccccc2c1C(NC(=O)Cc1ccccc1)c1ccc(Cl)cc1 (centres undefined),i,-4,i,i,i,nt
COc1ccc(C(CNC(=O)c2ccc3c(c2)C(=O)N(CCC(C)C)C3=O)N2CCOCC2)cc1 (centres undefined),i,i,i,i,i,i
O=C(COc1ccc(/C=N/NS(=O)(=O)c2ccccc2)cc1)Nc1ccc(F)cc1,84,i,i,i,i,nt
COc1ccc(C2(O)CC3CCC(C2)N3c2nc(C)cc(C)c2C#N)cc1 (centres undefined),i,-3,i,i,i,i
COc1ccc(C2C(C(=O)O)CCC(=O)N2c2ccc(OC)cc2)cc1 (centres undefined),i,i,i,i,i,nt
CCOc1ccccc1NC(=O)COc1cccc(-n2cnnn2)c1,i,i,i,i,i,23
COC(=O)c1cc(=O)nc2sccn12,i,i,i,42,i,nt
CCN(CC)S(=O)(=O)c1cccc(C(=O)N[C@H](C(=O)OCC(N)=O)C(C)C)c1,i,i,i,i,34,nt
C=CCn1c2ccccc2c2nnc(SCC(=O)NC(C(=O)OC)C(C)C)nc21 (centres undefined),89,i,i,i,i,i
CC(NC(=O)c1ccccc1NC(=O)c1ccco1)C(=O)O (centres undefined),i,i,i,i,i,i
CC(C)N1CC(C(=O)O)CC1=O (centres undefined),i,i,i,i,i,nt
Cc1cn(S(=O)(=O)c2ccc(Br)c3ccccc23)cn1,nt,nt,i,nt,nt,40
SMILES,HUVEC tox IL1B,Pyk2 oligo antag,FAK blocker,IL1B NFkB pot,IL1B NFkB inh,JNK3 inh
Cc1cc(C)nc(N(C#N)Cc2ccc(Br)cc2)n1,i,-3.1,i,i,i,i
CSc1nc(SCC(=O)NCc2ccco2)c2c3c(sc2n1)COC(C)(C)C3,nt,i,nt,nt,nt,nt
CN1C(=S)SC(N(O)C(=O)Nc2ccccc2)C1(C)C (centres undefined),i,i,i,i,i,i
CC(C)CC(=O)O/N=C1\C(=O)N(c2ccccc2)c2ccccc21,i,i,i,i,i,nt
CC(NC(=O)c1ccccc1Cl)C(=O)O (centres undefined),i,i,i,67,i,i
CC1=C(C)CS(=O)N(S(=O)(=O)c2ccc(Cl)cc2)C1 (centres undefined),i,i,i,i,i,20
CCOc1ccc(-c2[nH]ncc2Oc2ccccc2OC)c(O)c1,i,-3,i,i,i,i
CCn1c(C)csc1=NC(=O)c1ccccc1,i,i,i,i,i,i
COc1ccc(CN2C(=O)C(O)(CC(=O)c3ccc4c(c3)OCO4)c3ccccc32)cc1OC (centres undefined),i,i,i,i,i,nt
COC(=O)c1ccc(CSc2nc(-c3ccc(OC)cc3)nc3c2c(=O)n(C)c(=O)n3C)o1,i,nt,i,i,i,i
Cc1cc(C)c(-c2cc(C(F)(F)F)no2)c(=O)[nH]1,i,i,i,i,i,i
Cc1nc2nc3c(cn2n1)C(=O)CC(C)(C)C3,i,i,i,i,i,i
COC(=O)c1cccc(Cn2nnc3ccccc3c2=O)c1,i,i,i,i,i,17
CN1c2ccccc2C(O)=C(C(=S)Nc2ccc(Cl)cc2)S1(=O)=O,i,-3.2,i,i,i,nt
O=C(Cc1cccs1)N(Cc1cccs1)C1(C(=O)NC2CCCC2)CCCCC1,i,-3.4,i,i,i,nt
C=CCc1ccccc1OCC(=O)OCCNC(=O)c1cccnc1,i,i,i,i,i,nt
O=C1c2[nH]nc(-c3ccccc3O)c2C(c2ccccc2)N1Cc1ccco1 (centres undefined),i,i,i,i,i,i
COc1ccc(CCNC(=O)COC(=O)c2ccco2)cc1OC,i,i,i,i,i,i
COc1ccc(NC(=O)Cn2nnc(C(N)=O)c2N)c(OC)c1,i,i,i,i,i,i
O=c1cc2[nH]c3ccccc3c(=O)n2nc1-c1ccccc1,i,-3.1,i,i,i,nt
O=C(Nc1ccccc1)O/N=C(\c1ccccc1)c1ccccn1,i,i,i,i,i,nt
CC(C(=O)Nc1ccccc1)c1ccc(-c2ccccc2)c(F)c1 (centres undefined),i,i,i,i,i,nt
Cc1nnc(SCCN2CCOCC2)c2nn(-c3ccccc3F)c(C)c12,nt,i,nt,nt,nt,nt
COc1ccc(OCCC(=O)N2CCCCC2)cc1,87,i,i,i,88,i
Cc1cccc(C(=O)NNC(=O)c2cc3cc4ccccc4nc3s2)c1,i,i,i,i,i,nt
SMILES,HUVEC tox IL1B,Pyk2 oligo antag,FAK blocker,IL1B NFkB pot,IL1B NFkB inh,JNK3 inh
Cc1ccc(Nc2ccccc2)cc1,i,i,i,i,i,nt
CCCCn1c(NC(C)=O)c(C#N)c2nc3ccccc3nc21,i,i,i,i,i,i
O=S1(=O)C=C(Sc2nc3cc(Cl)ccc3o2)c2ccccc21,i,i,i,i,56,i
COc1ccc[nH]c1=O,i,i,i,i,i,i
O=C(CSc1ncnc2c1oc1ccccc12)NCc1ccco1,i,i,i,i,i,i
Cc1ccc(C)c(C(=O)NCc2ccncc2)c1,i,i,i,i,i,i
COc1ccc2nc(NC(=O)C3CCN(S(=O)(=O)c4cccc5nsnc45)CC3)sc2c1,i,-3.4,i,i,i,i
CCCCC1CCC(C(=O)NCc2ccc3c(c2)OCO3)CC1 (centres undefined),i,i,i,i,i,nt
